SMILES strings stand for the structures. The source made the active and inactive calls. Rule for the calls: active = hit-call score of the fitted dose curve at least 0.9, where 1 is the maximum; inactive = score below 0.9.

What all share (details): mRNA level, 48 h; actives raise or lower the signal
Read-out in assay [1]: Cytochrome P450 (CYP2B6), CYP2B6 (gene 1555)
Briefly: LTEA_HepaRG_CYP2B6: Life Technologies and Expression Analysis (LTEA) Assay for Cytochrome P450 (CYP2B6) using HepaRG (AID 2283481). A digest of the protocol: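 Human HepaRG, 48 h dosing, 0.5% DMSO vehicle, top dose 100 uM. CYP2B6 transcript by qRT-PCR, housekeeping-normalized, bidirectional curve fit.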

Read-out in another assay: CYP2C8 (gene 1558)
Briefly: LTEA_HepaRG_CYP2C8: Life Technologies and Expression Analysis (LTEA) Assay for CYP2C8 using HepaRG (AID 2283483). A digest of the protocol:
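HepaRG (human liver line), 48 h chemical exposure, 8-pt half-log series from 100 uM, 0.5% DMSO vehicle. Readout: CYP2C8 transcript by qRT-PCR, housekeeping-normalized. Bidirectional fit vs DMSO baseline.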

Read-out in another assay: CYP2C9 (gene 1559)
Briefly: LTEA_HepaRG_CYP2C9: Life Technologies and Expression Analysis (LTEA) Assay for CYP2C9 using HepaRG (AID 2283484). A digest of the protocol: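 HepaRG, 48 h dosing, 8-pt half-log series, top 100 uM, 0.5% DMSO vehicle. Read-out: CYP2C9 transcript by TaqMan qRT-PCR, housekeeping-normalized (ACTB/GAPDH/POLR2A). Gain or loss fitted vs DMSO baseline.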

Read-out in another assay: CYP2E1 (gene 1571)
Briefly: LTEA_HepaRG_CYP2E1: Life Technologies and Expression Analysis (LTEA) Assay for CYP2E1 using HepaRG (AID 2283485). The method, boiled down: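 Readout is qRT-PCR of CYP2E1 mRNA, normalized to three housekeeping genes and fitted bidirectionally against 0.5% DMSO. HepaRG cells were dosed 48 h at eight concentrations, highest 100 uM with half-log dilutions.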

Read-out in a further assay: CYP4A11 (gene 1579)
The assay can be described thus: LTEA_HepaRG_CYP4A11: Life Technologies and Expression Analysis (LTEA) Assay for CYP4A11 using HepaRG (AID 2283486). The method, boiled down:
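Human hepatic HepaRG cultures receive duplicate 48 h exposures across a concentration-response series topping at 100 uM. Expression changes in CYP4A11 are measured by qRT-PCR relative to DMSO controls.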

Read-out in assay [2]: Cytochrome P450 3A4 (Homo sapiens) (UniProt P08684)
Briefly: LTEA_HepaRG_CYP3A4: Life Technologies and Expression Analysis (LTEA) Assay for CYP3A4 using HepaRG (AID 2283487). A digest of the protocol:
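HepaRG, 48 h exposure, 8-pt CRC from 100 uM (half-log), 0.5% DMSO, duplicates; serum-free induction medium. Readout: CYP3A4 mRNA, qRT-PCR, ACTB/GAPDH/POLR2A normalization. Bidirectional fit vs DMSO.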

Read-out in assay [3]: DNA damage-inducible transcript 3 (DDIT3), DDIT3 (gene 1649)
Briefly: LTEA_HepaRG_DDIT3: Life Technologies and Expression Analysis (LTEA) Assay for DNA damage-inducible transcript 3 (DDIT3) using HepaRG (AID 2283488). A digest of the protocol:
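Cells are human HepaRG liver cells treated for 48 h with eight half-log concentrations up to 100 uM in 0.5% DMSO. Transcript levels come from qRT-PCR normalized to three housekeeping genes, with activity fitted in both directions relative to vehicle.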

Read-out in assay [4]: Pro-epidermal growth factor (Homo sapiens) (UniProt P01133)
The assay can be described thus: LTEA_HepaRG_EGF: Life Technologies and Expression Analysis (LTEA) Assay for Epidermal growth factor (EGF) using HepaRG (AID 2283489). A digest of the protocol:
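Concentration-response mRNA assay: HepaRG cells dosed 48 h (max 100 uM, 0.5% DMSO), EGF measured by qRT-PCR and normalized to ACTB/GAPDH/POLR2A.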

Read-out in assay [5]: Early growth response protein 1 (EGR1) transcription factor, EGR1 (gene 1958)
Briefly: LTEA_HepaRG_EGR1: Life Technologies and Expression Analysis (LTEA) Assay for Early growth response protein 1 (EGR1) transcription factor using HepaRG (AID 2283490). The method, boiled down:
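HepaRG, 48 h exposure, 8-pt half-log series from 100 uM, 0.5% DMSO vehicle; EGR1 transcript by TaqMan qRT-PCR (Fluidigm array), housekeeping-normalized; bidirectional fit relative to DMSO baseline.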

Read-out in assay [6]: Cytochrome P450 3A7 (Homo sapiens) (UniProt P24462)
Briefly: LTEA_HepaRG_CYP3A7: Life Technologies and Expression Analysis (LTEA) Assay for CYP3A7 using HepaRG (AID 2283492). A digest of the protocol: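 qRT-PCR of CYP3A7 in HepaRG lysates after 48 h treatment; concentration-response (8 points, max 100 uM) analysed bidirectionally relative to 0.5% DMSO controls.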

Read-out in the next assay: CYP3A5 (gene 1577)
The assay can be described thus: LTEA_HepaRG_CYP3A5: Life Technologies and Expression Analysis (LTEA) Assay for CYP3A5 using HepaRG (AID 2283493). A digest of the protocol:
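Human HepaRG hepatic cells receive 48 h chemical treatment at eight concentrations (half-log steps from 100 uM) in 0.5% DMSO. Expression of CYP3A5 is quantified by Fluidigm qRT-PCR and normalized to three reference genes.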

Read-out in assay [7]: Fatty Acid-Binding Protein 1 (FABP1), FABP1 (gene 2168)
The assay can be described thus: LTEA_HepaRG_FABP1: Life Technologies and Expression Analysis (LTEA) Assay for Fatty Acid-Binding Protein 1 (FABP1) using HepaRG (AID 2283494). A digest of the protocol: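 qRT-PCR readout of FABP1 transcript (normalized to three housekeeping genes) after 48 h chemical exposure of HepaRG cells; eight concentrations, half-log steps, max 100 uM, 0.5% DMSO vehicle; gain or loss fitted relative to DMSO baseline.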

Read-out in assay [8]: Cytochrome P450 4A22 (Homo sapiens) (UniProt Q5TCH4)
The assay can be described thus: LTEA_HepaRG_CYP4A22: Life Technologies and Expression Analysis (LTEA) Assay for Cytochrome P450 4A22 (CYP4A22) using HepaRG (AID 2283495). A digest of the protocol:
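Concentration-response (8 points, max 100 uM, 0.5% DMSO) in human HepaRG liver cells after 48 h exposure. CYP4A22 mRNA by TaqMan qRT-PCR with housekeeping-gene normalization.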

Read-out in assay [9]: Cytochrome P450 7A1 (Homo sapiens) (UniProt P22680)
The assay can be described thus: LTEA_HepaRG_CYP7A1: Life Technologies and Expression Analysis (LTEA) Assay for Cytochrome P450 7A1 (CYP7A1) using HepaRG (AID 2283496). A digest of the protocol: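 HepaRG, 48 h exposure, 8-pt half-log series from 100 uM, 0.5% DMSO vehicle, duplicates. Readout: TaqMan qRT-PCR mRNA vs three housekeeping genes; bidirectional curve fit against DMSO baseline.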

Read-out in assay [10]: Glutamate-cysteine ligase catalytic (GCLC), GCLC (gene 2729)
The assay can be described thus: LTEA_HepaRG_GCLC: Life Technologies and Expression Analysis (LTEA) Assay for Glutamate-cysteine ligase catalytic (GCLC) using HepaRG (AID 2283498). A digest of the protocol:
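HepaRG, 48 h exposure, 8-pt half-log series from 100 uM, 0.5% DMSO vehicle; TaqMan qRT-PCR for GCLC mRNA, housekeeping-normalized; bidirectional curve fit vs DMSO baseline.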

Read-out in assay [11]: growth arrest and DNA damage 45 (GADD45G), GADD45G (gene 10912)
The assay can be described thus: LTEA_HepaRG_GADD45G: Life Technologies and Expression Analysis (LTEA) Assay for growth arrest and DNA damage 45 (GADD45G) using HepaRG (AID 2283499). The method, boiled down:
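Concentration-response in HepaRG: 48 h dosing, 0.5% DMSO, highest level 100 uM. GADD45G expression by qRT-PCR, normalised to endogenous controls; bidirectional fit to DMSO.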

Read-out in assay [12]: Glutamate-cysteine ligase regulatory (GCLM), GCLM (gene 2730)
The assay can be described thus: LTEA_HepaRG_GCLM: Life Technologies and Expression Analysis (LTEA) Assay for Glutamate-cysteine ligase regulatory (GCLM) using HepaRG (AID 2283500). A digest of the protocol: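 Endpoint is GCLM transcript level by qRT-PCR, normalized to three housekeeping genes, after 48 h chemical exposure of human HepaRG cells (0.5% DMSO vehicle, top 100 uM, half-log dilutions). Fitting was bidirectional relative to DMSO.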

Read-out in assay [13]: Glutathione S-Transferase (GSTA2), GSTA2 (gene 2939)
The assay can be described thus: LTEA_HepaRG_GSTA2: Life Technologies and Expression Analysis (LTEA) Assay for Glutathione S-Transferase (GSTA2) using HepaRG (AID 2283497). A digest of the protocol: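 qRT-PCR readout of GSTA2 transcript, normalized to three housekeeping genes, fitted bidirectionally against 0.5% DMSO baseline. Differentiated HepaRG cells received compound for 48 h at 8 concentrations (top 100 uM, half-log steps).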

Sequence of Cytochrome P450 3A7 (Homo sapiens) (P24462 whole entry, looked up): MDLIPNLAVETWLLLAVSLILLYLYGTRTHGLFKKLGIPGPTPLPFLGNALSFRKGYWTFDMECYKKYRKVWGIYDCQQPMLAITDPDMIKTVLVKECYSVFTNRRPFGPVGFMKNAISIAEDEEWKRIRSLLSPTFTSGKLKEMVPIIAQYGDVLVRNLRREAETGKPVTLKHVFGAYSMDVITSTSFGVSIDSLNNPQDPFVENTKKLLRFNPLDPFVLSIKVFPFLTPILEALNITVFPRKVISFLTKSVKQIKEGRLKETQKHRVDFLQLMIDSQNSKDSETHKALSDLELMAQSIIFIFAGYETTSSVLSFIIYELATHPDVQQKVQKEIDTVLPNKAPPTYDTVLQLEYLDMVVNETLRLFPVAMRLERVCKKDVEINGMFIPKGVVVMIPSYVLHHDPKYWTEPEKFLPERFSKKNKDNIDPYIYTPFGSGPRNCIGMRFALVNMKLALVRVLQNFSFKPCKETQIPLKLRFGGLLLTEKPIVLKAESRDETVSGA
Sequence of Cytochrome P450 3A4 (Homo sapiens) (P08684 whole entry, looked up): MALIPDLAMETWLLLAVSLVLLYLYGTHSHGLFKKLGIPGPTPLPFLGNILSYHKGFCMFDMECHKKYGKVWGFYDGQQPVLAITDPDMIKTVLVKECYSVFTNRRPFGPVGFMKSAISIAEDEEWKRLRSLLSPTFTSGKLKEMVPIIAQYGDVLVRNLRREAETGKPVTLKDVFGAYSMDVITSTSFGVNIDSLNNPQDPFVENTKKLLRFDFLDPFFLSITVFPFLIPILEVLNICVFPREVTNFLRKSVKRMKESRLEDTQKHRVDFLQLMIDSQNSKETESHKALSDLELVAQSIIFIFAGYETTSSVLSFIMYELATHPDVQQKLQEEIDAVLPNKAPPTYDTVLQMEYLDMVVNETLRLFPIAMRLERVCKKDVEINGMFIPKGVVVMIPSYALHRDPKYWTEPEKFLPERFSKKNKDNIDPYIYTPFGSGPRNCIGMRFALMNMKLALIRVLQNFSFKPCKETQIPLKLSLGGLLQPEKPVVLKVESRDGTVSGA

With `COP(N)(=O)SC` (stereo not drawn), the outcome (in [1]; with CYP2C8 (gene 1558); with CYP2C9 (gene 1559); with CYP2E1 (gene 1571); with CYP4A11 (gene 1579); in [2]) was inactive. The outcome (in [3]; in [4]; in assay [5]; in [6]; in the assay with CYP3A5 (gene 1577); in [7]) was inactive. The compound was classed as inactive in assay [8], in assay [9], in [10], in [11] and in [12].
In the case of `Cc1c(F)c(F)c(COC(=O)C2C(/C=C(\Cl)C(F)(F)F)C2(C)C)c(F)c1F` (stereo not drawn), the compound was classed as inactive (in assay [1]; in the assay with CYP2C8 (gene 1558); with CYP2C9 (gene 1559); with CYP4A11 (gene 1579); in assay [2]; in [3]). Moreover, the result (in [5]; in [6]; in the assay with CYP3A5 (gene 1577); in [8]; in [9]; in [10]) was inactive. Further, the call in assay [11] and in assay [12] was inactive. Besides, the AC50 with CYP2E1 (gene 1571) is 72.3 µM (active); in assay [4], 50 µM (active); in assay [7], 63.1 µM (active).
Regarding `CC(Oc1ccc(Cl)cc1Cl)C(=O)O` (stereo not drawn), the result (in assay [1]; with CYP2C8 (gene 1558); with CYP2C9 (gene 1559); with CYP2E1 (gene 1571); in [2]; in [3]) was inactive. Also, the outcome (in assay [4]; in [5]; in assay [6]; with CYP3A5 (gene 1577); in [8]; in assay [9]) was inactive. The outcome in [13], in assay [10], in [11] and in [12] was inactive. Moreover, the AC50 in the assay with CYP4A11 (gene 1579) is 71.5 µM (active); in [7], 50 µM (active).
Regarding `CCCCC(CC)COC(=O)c1ccccc1C(=O)OCC(CC)CCCC` (stereo not drawn), the AC50 in [1] was 19 µM (active). Moreover, the outcome (in the assay with CYP2C8 (gene 1558); with CYP2C9 (gene 1559); with CYP2E1 (gene 1571); with CYP4A11 (gene 1579); in [3]; in [4]) was inactive. Moreover, the compound was called inactive (in assay [5]; in [6]; in the assay with CYP3A5 (gene 1577); in assay [7]; in assay [8]; in assay [9]). Further, the call in assay [10], in assay [11] and in assay [12] was inactive.

The record behind these values is PubChem BioAssay (EPA / NIEHS).
